GPR151 ag: activators of human GPR151; Q8TDV0; PathHunter beta-arrestin GPR151 cells, luminescence; activation, % at 11.2 µM; 650,000 tested, 1% active; in the data active means activation above about 4.9%
MITF inh: inhibitors of human MITF; 650,000 tested, 0.91% active; AID 1259374; O75030; AlphaScreen MITF homodimerization, bead proximity signal; inhibition, % at 2.6 µM; in the data active means inhibition above about 50%
Target sequence (O75030 whole entry, looked up): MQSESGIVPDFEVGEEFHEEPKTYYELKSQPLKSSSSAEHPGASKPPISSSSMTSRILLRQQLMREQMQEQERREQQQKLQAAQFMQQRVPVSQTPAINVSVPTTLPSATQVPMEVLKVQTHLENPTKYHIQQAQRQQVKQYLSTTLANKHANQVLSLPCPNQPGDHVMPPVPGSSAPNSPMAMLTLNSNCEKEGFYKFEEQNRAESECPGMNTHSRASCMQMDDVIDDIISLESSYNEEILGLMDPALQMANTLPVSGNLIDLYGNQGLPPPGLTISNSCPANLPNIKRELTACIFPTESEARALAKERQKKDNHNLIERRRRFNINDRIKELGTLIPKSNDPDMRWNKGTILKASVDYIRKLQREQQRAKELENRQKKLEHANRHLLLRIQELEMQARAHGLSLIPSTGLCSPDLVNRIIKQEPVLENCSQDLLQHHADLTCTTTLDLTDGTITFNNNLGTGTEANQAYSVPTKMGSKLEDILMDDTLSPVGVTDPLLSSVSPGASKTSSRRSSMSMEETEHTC
FBW7 activator: activators of human E3 ligase FBW7; normalized activity (activation), % at 26.1 µM; Q969H0; AlphaScreen FBW7–phospho-cyclin E peptide binding, activator screen; 650,000 tested, 0.13% active; AID 1259310; in the data active means normalized activity above about 1.9%;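 further: purified mutant Fbw7 with reduced substrate affinity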
TEAD-YAP inh: TEAD-YAP interaction inhibition. 640,000 tested, 1.4% active. inhibition, % at 9.12 µM. HEK-TIYL cells, TEAD-Gal4/YAP UAS-luciferase luminescence; in the data active means inhibition above about 32%
A number is an active result. Hits are enriched below; roughly 3.5% of the tested compounds scored in any of these assays.

`CCc1cccc(CC)c1NC(=O)c1oc(=O)c2ccccc2c1-c1ccc(C)cc1` gave GPR151 ag inactive, MITF inh inactive, FBW7 activator inactive and TEAD-YAP inh inactive.
CC(Oc1ccccc1)C(=O)Nc1c2c(nn1CC(=O)NCc1ccccc1)CSC2 (stereo not given) was read as GPR151 ag inactive, MITF inh inactive, FBW7 activator inactive and TEAD-YAP inh inactive.
For COc1ccc(CNC(=O)c2cc(-c3ccc(O)cc3)on2)cc1 the results were GPR151 ag inactive, MITF inh inactive, FBW7 activator inactive and TEAD-YAP inh 38.5.
Nc1sc2ccccc2[n+]1CC(=O)c1ccccc1 was read as GPR151 ag inactive, MITF inh inactive, FBW7 activator 2.4 and TEAD-YAP inh 75.
For COc1ccc(-c2cnc(NCc3cnc(C)cn3)nc2)cc1 the results were GPR151 ag inactive, MITF inh inactive, FBW7 activator inactive and TEAD-YAP inh 45.6.
For O=S(=O)(Nc1ccc(S(=O)(=O)Nc2ccccc2Cl)cc1)c1ccc(F)cc1 the results were GPR151 ag inactive, MITF inh inactive, FBW7 activator inactive and TEAD-YAP inh inactive.
CC(=O)c1ccc2c(c1)C1C=CCC1C(c1ccc(Br)cc1)N2 (stereo not given) was read as GPR151 ag inactive, MITF inh inactive, FBW7 activator inactive and TEAD-YAP inh inactive.
Screening Fc1cccc(CSc2ccc(-c3ccncc3)nn2)c1 returned GPR151 ag inactive, MITF inh inactive, FBW7 activator inactive and TEAD-YAP inh inactive.
`COc1cccc(-n2c(SCC(=O)N3CCCC3)nc3n[nH]c(C)c3c2=N)c1` gave GPR151 ag inactive, MITF inh inactive, FBW7 activator inactive and TEAD-YAP inh 43.
`CCN1CCN(C(=O)/C(C#N)=C/c2cc(C)n(C3CCCC3)c2C)CC1` gave GPR151 ag inactive, MITF inh inactive, FBW7 activator inactive and TEAD-YAP inh inactive.
For CCOc1cc(C2C(C(=O)OC)=CN(Cc3ccc(OC)c(OC)c3)C=C2C(=O)OC)ccc1O the results were GPR151 ag inactive, MITF inh inactive, FBW7 activator inactive and TEAD-YAP inh 47.7.
Screening O=C(N/N=C/c1cccc(Br)c1)c1cnccn1 returned GPR151 ag inactive, MITF inh inactive, FBW7 activator inactive and TEAD-YAP inh inactive.
`Cc1ccc2oc(-c3cc(N)ccc3Cl)nc2c1` gave GPR151 ag inactive, MITF inh inactive, FBW7 activator inactive and TEAD-YAP inh inactive.
For Cc1cccc(C)c1NC(=O)C(c1ccc(Cl)cc1)N(Cc1ccco1)C(=O)c1ccc(-n2cnnn2)cc1 (stereo not given) the results were GPR151 ag inactive, MITF inh inactive, FBW7 activator inactive and TEAD-YAP inh 40.9.
For COc1ccc(N2CCN(C3CCCN(Cc4ccncc4)C3)CC2)cc1 (stereo not given) the results were GPR151 ag inactive, MITF inh inactive, FBW7 activator inactive and TEAD-YAP inh inactive.
For OCCNc1ncnc2nc(N3CCN(Cc4ccc5c(c4)OCO5)CC3)[nH]c12 the results were GPR151 ag inactive, MITF inh inactive, FBW7 activator inactive and TEAD-YAP inh inactive.
CC(C)C(=O)Nc1cc(-c2nc3cc(C(C)C)ccc3o2)ccc1Cl was read as GPR151 ag inactive, MITF inh inactive, FBW7 activator inactive and TEAD-YAP inh 45.
Screening CCCOc1ccc(OCC(=O)c2[nH]c(C)c(C(C)=O)c2C)cc1 returned GPR151 ag inactive, MITF inh inactive, FBW7 activator inactive and TEAD-YAP inh inactive.
COc1cc(CO)ccc1OCc1cccc(C(=O)O)c1 was read as GPR151 ag inactive, MITF inh inactive, FBW7 activator inactive and TEAD-YAP inh 74.
`CC1CCCN(C(=O)C2CCN(Cc3cccc(O)c3)CC2)C1` (stereo not given) gave GPR151 ag inactive, MITF inh inactive, FBW7 activator inactive and TEAD-YAP inh inactive.
O=C(c1ccc(F)cc1Cl)N1CCC(Oc2nc3c(F)cccc3s2)CC1 was read as GPR151 ag inactive, MITF inh inactive, FBW7 activator inactive and TEAD-YAP inh inactive.
For CCCCc1ccc(-c2nc(Nc3ccc(OCc4ccccc4)cc3)c3ccccc3n2)cc1 the results were GPR151 ag inactive, MITF inh inactive, FBW7 activator inactive and TEAD-YAP inh 35.
COC(=O)c1ccc(C)c(NS(=O)(=O)c2ccc(OC)c(OC)c2)c1 was read as GPR151 ag inactive, MITF inh inactive, FBW7 activator inactive and TEAD-YAP inh inactive.
Screening COc1ccc(CC(=O)NCc2ccc(F)cc2)cc1 returned GPR151 ag inactive, MITF inh inactive, FBW7 activator inactive and TEAD-YAP inh 46.
COc1ccc2cc3c(N)nn(C(=O)c4ccncc4)c3nc2c1 was read as GPR151 ag inactive, MITF inh inactive, FBW7 activator inactive and TEAD-YAP inh inactive.
Screening Cn1c(C(=O)O)c(CNC2CCCCCC2)c2ccccc21 returned GPR151 ag inactive, MITF inh inactive, FBW7 activator inactive and TEAD-YAP inh inactive.
`Cc1ccc(Nc2ccc3nonc3c2[N+](=O)[O-])c(C)c1` gave GPR151 ag inactive, MITF inh inactive, FBW7 activator 2.5 and TEAD-YAP inh inactive.
For Nc1ncc(Br)cc1S(=O)(=O)NCc1cccs1 the results were GPR151 ag inactive, MITF inh inactive, FBW7 activator inactive and TEAD-YAP inh inactive.
Screening Cc1cc(N/C=C\C(=O)c2cccs2)no1 returned GPR151 ag inactive, MITF inh inactive, FBW7 activator inactive and TEAD-YAP inh inactive.
For O=S(=O)(O)CCc1cc[n+](CC(O)CCl)cc1 (stereo not given) the results were GPR151 ag inactive, MITF inh inactive, FBW7 activator 2.4 and TEAD-YAP inh inactive.
`CC(C)(C)C(=O)CNC(=O)c1ccncc1` gave GPR151 ag inactive, MITF inh inactive, FBW7 activator inactive and TEAD-YAP inh 57.
For O=C(O)c1cc(-c2ccc(O)c(O)c2)nc2n[nH]c(-c3ccccc3)c12 the results were GPR151 ag inactive, MITF inh 81, FBW7 activator inactive and TEAD-YAP inh inactive.
For c1cnc(Nc2nc(NCc3cccnc3)c3ncn(-c4ccsc4)c3n2)nc1 the results were GPR151 ag inactive, MITF inh inactive, FBW7 activator inactive and TEAD-YAP inh inactive.
`O=C(Cn1ncc2c(=O)oc3ccccc3c21)NCc1cccc(Cl)c1` gave GPR151 ag inactive, MITF inh inactive, FBW7 activator inactive and TEAD-YAP inh inactive.
`CCC(/C=C1\Sc2ccccc2N1CC)=C\c1sc2ccccc2[n+]1CC` gave GPR151 ag inactive, MITF inh inactive, FBW7 activator inactive and TEAD-YAP inh 82.1.
Screening N#CC1=C2SCC(O)(c3ccccc3)N2C(=O)CC1c1cccs1 (stereo not given) returned GPR151 ag inactive, MITF inh inactive, FBW7 activator inactive and TEAD-YAP inh 42.2.
Screening Cc1nc2ccccc2c(=O)n1/N=C/c1ccc(O)c(O)c1O returned GPR151 ag inactive, MITF inh 57.4, FBW7 activator inactive and TEAD-YAP inh inactive.
For c1ccc(-n2cnc3c(NCc4nc5ccccc5[nH]4)nc(Nc4ccncn4)nc32)cc1 the results were GPR151 ag inactive, MITF inh inactive, FBW7 activator inactive and TEAD-YAP inh 35.4.

High-throughput results (PubChem)
